Counter-ions that a name gives are not always drawn.

For one assay, the system named is 786-O. Nature of the assay: Euclidean distance of Cell Painting phenotypic profile (signed KS, 77 features) to DMSO centroid (dimensionless distance); 5 or 10 uM (library dependent); higher = stronger phenotypic change vs DMSO (phenoactivity). Particulars: 48 h. Put shortly:
(§1)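 Phenoactivity is computed as Euclidean distance to the median vehicle profile. The profiles, drawn from 77 Harmony features scored as signed Kolmogorov-Smirnov statistics versus same-plate vehicle wells, were corrected for plate position, correlation-weighted and replicate-averaged at the top dose. Stained cells were imaged confocally at 20X (9 fields/well) after 48 h with library compounds at 10 or 5 uM, 0.1% DMSO final, in five cancer lines and a healthy fibroblast line.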
`N=C(N)N` [Guanidine HCl] had an Euclidean distance of 0.653.

Take `O=C(O)c1ccccc1O` [Salicylic acid]: the Euclidean distance was 0.877.

Consider `CCCC(CCC)C(=O)O` [Divalproex Sodium], for which the Euclidean distance was 1.31.

As for `C[C@@H](O)[C@H]1C(=O)N2C(C(=O)O)=C(S[C@@H]3CN[C@H](C(=O)N(C)C)C3)[C@H](C)[C@H]12` [Meropenem Trihydrate], the Euclidean distance is 1.26.

In turn, `Cc1ccc(C(=O)N(CCCN)[C@@H](c2nc3cc(Cl)ccc3c(=O)n2Cc2ccccc2)C(C)C)cc1` displayed an Euclidean distance of 3.64.

Take `CC(=O)Nc1cccc2c1c(Sc1ccc(Cl)cc1)c(C)n2CC(=O)O`: the Euclidean distance turned out to be 0.872.

The molecule `C=CC1=C(C(=O)O)N2C(=O)[C@@H](NC(=O)/C(=N\O)c3csc(N)n3)[C@H]2SC1` [Cefdinir] had an Euclidean distance of 0.892.

As for `Cc1cc(-c2ncc(CC(=O)Nc3ccc(-c4cnccn4)cn3)cc2C)ccn1`, the Euclidean distance worked out at 1.05.

`CC1=C(CC(=O)O)c2cc(F)ccc2/C1=C\c1ccc([S+](C)[O-])cc1` (stereo not drawn) [Sulindac] returned an Euclidean distance of 0.824.

In turn, `Cc1ccc(C(=O)Nc2ccc(CN3CCN(C)CC3)c(C(F)(F)F)c2)cc1C#Cc1cnc2cccnn12` returned an Euclidean distance of 4.62.

As for `CN1C(=O)[C@@H](NC(=O)c2n[nH]c(Cc3ccccc3)n2)COc2ccccc21`, the Euclidean distance is 0.778.

Molecule `CN(C)CCN(Cc1ccc(Cl)cc1)c1ccccn1` [Chloropyramine hydrochloride] came in with an Euclidean distance of 0.88.

For `CCCN(CCC)C(=O)C1=Cc2ccc(-c3ccc(C(=O)N4CCCC4)cc3)cc2N=C(N)C1` [Motolimod (VTX-2337)], the Euclidean distance was determined as 1.67.

The test system of another assay is A549. The description is as above. Particulars: 48 h. Put shortly: as §1
In turn, `Cc1cccc(-c2[nH]c(C(C)(C)C)nc2-c2ccc3c(c2)OCO3)n1` showed an Euclidean distance of 1.76.

`CCOC(=O)CC(=O)N1CCSC1COc1ccccc1OC` (stereo not drawn) [Moguisteine] had an Euclidean distance of 0.946.

In turn, `CCNC(=O)[C@@H]1CCCN1C(=O)[C@H](CCCNC(=N)N)NC(=O)[C@H](CC(C)C)NC(=O)[C@@H](CC(C)C)NC(=O)[C@H](Cc1ccc(O)cc1)NC(=O)[C@H](CO)NC(=O)[C@H](Cc1c[nH]c2ccccc12)NC(=O)[C@H](Cc1c[nH]cn1)NC(=O)[C@@H]1CCC(=O)N1` [Leuprorelin Acetate] displayed an Euclidean distance of 1.

Regarding `C=C[C@]1(C)C[C@@H](OC(=O)CS[C@@H]2C[C@H]3CC[C@@H](C2)N3C)[C@]2(C)[C@H](C)CC[C@]3(CCC(=O)[C@H]32)[C@@H](C)[C@@H]1O` [Retapamulin], the Euclidean distance came out at 1.81.

Take `CN(C)N(C)C(=O)[C@@]1(Cc2ccccc2)CCCN(C(=O)[C@@H](Cc2c[nH]c3ccccc23)NC(=O)C(C)(C)N)C1` [Anamorelin]: the Euclidean distance amounted to 0.796.

Regarding `Cn1cc(-c2cnn3c(N)c(Br)c([C@@H]4CCCNC4)nc23)cn1`, the Euclidean distance was found to be 1.1.

For `CCCC(CCC)C(N)=O` [Valpromide], the Euclidean distance came out at 1.08.

The molecule `COc1ccc(C2CC(=O)c3c(O)cc(OC4OC(COC5OC(C)C(O)C(O)C5O)C(O)C(O)C4O)cc3O2)cc1OC` (stereo not drawn) [Methyl-Hesperidin] displayed an Euclidean distance of 0.527.

`CC1(C)S[C@@H]2[C@H](NC(=O)[C@H](N)c3ccccc3)C(=O)N2[C@H]1C(=O)OCOC(=O)[C@@H]1N2C(=O)C[C@H]2S(=O)(=O)C1(C)C` [Sultamicillin] registered an Euclidean distance of 0.999.

`O=c1[nH]c(=O)n([C@H]2C[C@H](O)[C@@H](CO)O2)cc1I` [Idoxuridine] returned an Euclidean distance of 1.26.

Turning to `O=C(OC[C@H]1O[C@@H](OC(=O)c2cc(O)c(O)c(OC(=O)c3cc(O)c(O)c(O)c3)c2)[C@H](OC(=O)c2cc(O)c(O)c(OC(=O)c3cc(O)c(O)c(O)c3)c2)[C@@H](OC(=O)c2cc(O)c(O)c(OC(=O)c3cc(O)c(O)c(O)c3)c2)[C@@H]1OC(=O)c1cc(O)c(O)c(OC(=O)c2cc(O)c(O)c(O)c2)c1)c1cc(O)c(O)c(OC(=O)c2cc(O)c(O)c(O)c2)c1` [Tannic acid], the Euclidean distance came out at 1.44.

With `NC1CCN(c2nc3c(cc2F)c(=O)c(C(=O)O)cn3-c2ccc(F)cc2F)C1` (stereo not drawn) [Tosufloxacin p-Toluenesulfonate Hydrate], the Euclidean distance amounted to 1.03.

As to `O=c1cc(N2CCOCC2)oc2c(-c3cccc4c3sc3ccccc34)cccc12`, the Euclidean distance worked out at 2.66.

As to `CC(C)Oc1ccc2c(=O)c(-c3ccccc3)coc2c1` [Ipriflavone (Osteofix)], the Euclidean distance is 1.44.

As for `CNCCC(Oc1ccc(C(F)(F)F)cc1)c1ccccc1` (stereo not drawn) [Fluoxetine HCl], the Euclidean distance is 1.16.

For `FC(F)(F)c1ccc(CNc2ccc(Cc3c[nH]c4ncc(Cl)cc34)cn2)cn1` [Pexidartinib (PLX3397)], the Euclidean distance is 1.41.

Molecule `Cc1ccc([C@@H]2O[C@H](CO)[C@@H](O)[C@H](O)[C@H]2O)cc1Cc1ccc(-c2ccc(F)cc2)s1` [Canagliflozin hemihydrate] returned an Euclidean distance of 2.27.

For the molecule `CC1(C)CCC[C@]2(C)[C@H]3CC(=O)O[C@]3(C)CC[C@@H]12` [Sclareolide], the Euclidean distance was 1.52.

Regarding `Cc1ccc2c(Cl)cc(Cl)c(O)c2n1` [Chlorquinaldol], the Euclidean distance is 2.3.

The molecule `COc1ccc(CN2CCN(C(c3ccc(F)cc3)c3ccc(F)cc3)CC2)c(OC)c1OC` [Lomerizine 2HCl] yielded an Euclidean distance of 1.66.

Regarding `C#Cc1cccc(Nc2ncnc3cc(OCCOC)c(OCCOC)cc23)c1` [Erlotinib], the Euclidean distance was determined as 2.34.

In the case of `Oc1c2ccccc2c2c3c(cccc13)N=N2`, the Euclidean distance is 1.08.

Molecule `CC[C@@H]1/C=C(\C)C[C@H](C)C[C@H](OC)[C@H]2O[C@@](O)(C(=O)C(=O)N3CCCC[C@H]3C(=O)O[C@H](/C(C)=C/[C@@H]3CC[C@@H](O)[C@H](OC)C3)[C@H](C)[C@@H](O)CC1=O)[C@H](C)C[C@@H]2OC` [Ascomycin (FK520)] returned an Euclidean distance of 1.18.

`CC(C)(C(=O)O)c1ccc(C(O)CCCN2CCC(C(O)(c3ccccc3)c3ccccc3)CC2)cc1` (stereo not drawn) [Fexofenadine HCl] had an Euclidean distance of 0.838.

In turn, `CCC(=O)NS(=O)(=O)c1ccc(-c2c(-c3ccccc3)noc2C)cc1` [Parecoxib] returned an Euclidean distance of 0.57.

For `Cn1cc(-c2ccc3c(c2)ncn3-c2cc(NS(=O)(=O)C3CC3)cc(-c3ccc(F)cc3F)c2)cn1`, the Euclidean distance was determined as 1.64.

Take `COC(=O)/C=C/C(=O)OCCN1C(=O)CCC1=O` [Diroximel Fumarete]: the Euclidean distance came to 0.396.

Molecule `N=C(N)N` [Guanidine HCl] gave an Euclidean distance of 0.962.

`O=C(O)c1ccccc1O` [Salicylic acid]: the Euclidean distance came to 0.32.

The molecule `CCCC(CCC)C(=O)O` [Divalproex Sodium] registered an Euclidean distance of 0.566.

`C[C@@H](O)[C@H]1C(=O)N2C(C(=O)O)=C(S[C@@H]3CN[C@H](C(=O)N(C)C)C3)[C@H](C)[C@H]12` [Meropenem Trihydrate] yielded an Euclidean distance of 1.2.

In turn, `Cc1ccc(C(=O)N(CCCN)[C@@H](c2nc3cc(Cl)ccc3c(=O)n2Cc2ccccc2)C(C)C)cc1` came in with an Euclidean distance of 3.18.

`CC(=O)Nc1cccc2c1c(Sc1ccc(Cl)cc1)c(C)n2CC(=O)O`: the Euclidean distance stood at 0.72.

Molecule `C=CC1=C(C(=O)O)N2C(=O)[C@@H](NC(=O)/C(=N\O)c3csc(N)n3)[C@H]2SC1` [Cefdinir] gave an Euclidean distance of 0.765.

Molecule `Cc1cc(-c2ncc(CC(=O)Nc3ccc(-c4cnccn4)cn3)cc2C)ccn1` showed an Euclidean distance of 1.24.

`CC1=C(CC(=O)O)c2cc(F)ccc2/C1=C\c1ccc([S+](C)[O-])cc1` (stereo not drawn) [Sulindac] returned an Euclidean distance of 0.664.

For the molecule `Cc1ccc(C(=O)Nc2ccc(CN3CCN(C)CC3)c(C(F)(F)F)c2)cc1C#Cc1cnc2cccnn12`, the Euclidean distance worked out at 4.2.

`CN1C(=O)[C@@H](NC(=O)c2n[nH]c(Cc3ccccc3)n2)COc2ccccc21` gave an Euclidean distance of 1.15.

`CN(C)CCN(Cc1ccc(Cl)cc1)c1ccccn1` [Chloropyramine hydrochloride] yielded an Euclidean distance of 1.23.

In turn, `CCCN(CCC)C(=O)C1=Cc2ccc(-c3ccc(C(=O)N4CCCC4)cc3)cc2N=C(N)C1` [Motolimod (VTX-2337)] displayed an Euclidean distance of 2.04.

The values above are taken from the supplement of paper PMC10127200.
